Rows were chosen to be rich in hits. Some 8.9% of all compounds tested hit in one or more screens of this group.
IMPase Li inh = IMPase inhibition in cells with lithium potentiation. CHO-M1 cells, IP1 TR-FRET (IP-One), carbachol + lithium. Potency, µM (highest dose often 59.4 µM), for the others: at the top dose activity, negative = IMPase inhibition, usual class: inhibitors. 210,000 compounds, 0.35% hits. AID 1457;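 further: IP1 builds up when IMPase is blocked and the TR-FRET signal falls; potency means the concentration at half of the fitted maximal effect; plate controls were basal vehicle for no effect and high inhibitor control for full effect; nearly all actives have a fitted effect of over 50% in size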
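Readout is a homogeneous TR-FRET IP1 immunoassay (Ex 320, Em 665 and 620), where raised cytosolic IP1 lowers signal. Cells were CHO-M1 treated 30 min at 37C with test compounds plus a little lithium; AC50 values came from Hill-equation fitting.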
IMPase cell inh = membrane-permeable compound that blocks inositol monophosphatase. P97697. CHO-M1 cells, IP1 accumulation, HTRF TR-FRET ratio. inhibition (IP1 accumulation), % at 46.1 µM. 120,000 tested, under 10 active. AID 901; active means well fitted curve in the direction sought with a large enough effect in the signal ratio, not every such curve was filed as active; inconclusive means small, poorly fitted or top-dose-only effect, or a change in a side signal; inactive means no such curve, though single readings can be large or run the other way; the % refers to the signal ratio;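 further: cells stimulated with carbachol in lithium chloride buffer; plate controls were DMSO basal wells for no effect and reference inhibitor wells for full effect; higher means more IMPase inhibition seen as more IP1 and lower FRET ratio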
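Cellular IMPase inhibition is scored as a rise in cytosolic IP1, detected by competitive TR-FRET between d2-labelled IP1 and a europium anti-IP1 antibody. M1-expressing CHO cells were stimulated with carbachol for 30 min at 37C, with lithium (50 mM LiCl) present in the buffer.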
HPGD inh = HPGD (human) dehydrogenase inhibition. AID 894. 150,000 compounds, 4.3% hits. P15428. purified HPGD, NADH fluorescence kinetic, PGE2 substrate. Potency, µM, for inactives: at the top dose activity change, negative = inhibition, hits mostly inhibitors; active means well fitted inhibition curve with a large enough effect, not every such curve was filed as active; inconclusive means small, poorly fitted or top-dose-only effect, or another doubt; inactive means no such curve, though single readings can be large or run the other way; further: potency means the concentration at half of the fitted maximal effect
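20 nM HPGD preincubated 15 min at room temperature with compound in 50 mM Tris-HCl pH 8, 0.01% Tween 20. Started with 1 mM NAD+ and 30 uM prostaglandin E2; NADH fluorescence (360/450 nm) read 5 times over 30-s intervals, last minus first.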
ALDH1A1 block = inhibitors of human aldehyde dehydrogenase 1A1 | P00352 | Purified ALDH1A1, NADH fluorescence, propionaldehyde substrate | Potency, µM (series often up to 75.3 µM), without a hit: at the highest dose activity, negative = inhibition, usual class: inhibitors | 220,000 compounds, 7.3% hits | AID 1030; active means well fitted inhibition curve with a large enough effect, not every such curve was filed as active; inconclusive means small, poorly fitted or top-dose-only effect, or another doubt; inactive means no such curve, though single readings can be large or run the other way;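 further: potency means the concentration at half of the fitted maximal effect; plate controls were no enzyme wells and a reference inhibitor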
Target sequence (P00352 whole entry, looked up): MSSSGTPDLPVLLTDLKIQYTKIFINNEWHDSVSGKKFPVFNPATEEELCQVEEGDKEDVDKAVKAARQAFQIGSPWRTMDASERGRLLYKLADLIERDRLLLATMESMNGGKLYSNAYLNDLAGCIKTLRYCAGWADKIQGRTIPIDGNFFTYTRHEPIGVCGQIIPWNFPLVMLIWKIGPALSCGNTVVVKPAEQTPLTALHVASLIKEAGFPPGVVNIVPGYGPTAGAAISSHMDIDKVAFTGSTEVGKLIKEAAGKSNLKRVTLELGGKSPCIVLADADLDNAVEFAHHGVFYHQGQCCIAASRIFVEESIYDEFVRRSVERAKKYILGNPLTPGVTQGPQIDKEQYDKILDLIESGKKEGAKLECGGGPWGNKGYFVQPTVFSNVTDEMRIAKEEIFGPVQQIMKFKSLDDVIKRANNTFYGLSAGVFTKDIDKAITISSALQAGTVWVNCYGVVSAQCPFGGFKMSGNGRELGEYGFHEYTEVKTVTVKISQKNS
NPSR antag = neuropeptide S receptor (human) antagonism, cAMP; Potency, µM (highest dose often 38.3 µM), inactives show at the top dose activity change, negative = inhibition, usual class: inhibitors; 220,000 compounds, 1% hits; AID 1461; CHO-NPSR cells, cAMP TR-FRET, antagonist mode; Q6W5P4; further: potency means the concentration at half of the fitted maximal effect; nearly all actives have a fitted effect of over 50% in size
12-hLO inh = 12-hLO (ALOX12) enzyme inhibition; 150,000 compounds, 0.12% hits; purified 12-hLO, xylenol orange hydroperoxide absorbance; Potency, µM (titrated, usually from 57.1 µM), without a hit: top-dose activity change, negative = inhibition, most hits filed as inhibitors; P18054; further: potency means the concentration at half of the fitted maximal effect; nearly all actives have a fitted effect of over 55% in size
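Xylenol orange chromogenic assay: hydroperoxide from 12hLO oxidises Fe(II), giving red-shifted Fe(III)-XO absorbance. Conditions: 150 nM enzyme, 40 uM arachidonic acid, 25 mM Hepes pH 7.0, 0.01% Triton X-100, 30 min, room temperature.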
The depositor's hits bear a star; [ ] = another dose, or the depositor's remark. Unless noted, the call rests on the fitted dose curve; in most records, active means well fitted curve in the direction sought with a large enough effect; inconclusive means small, poorly fitted or top-dose-only effect, or another doubt; inactive means no such curve, though single readings can be large; an effect the other way counts as inactive or inconclusive. Unless noted, on the % scale 0 is the no-effect control and ±100 the full control effect.

Screening Cn1c(NCC2CCCO2)nc2c1c(=O)n(Cc1ccccc1)c(=O)n2C (centres undefined) returned IMPase Li inh 4.9%[38.3 µM], IMPase cell inh -3.0, HPGD inh -13.6%, ALDH1A1 block -7.9%, NPSR antag -0.6%[46.1 µM] and 12-hLO inh -1.2%.
Screening CCc1nc(SCc2cccnc2)c2c(=O)n(C)c(=O)n(C)c2n1 returned IMPase Li inh 25.5%[38.3 µM], IMPase cell inh inconclusive, HPGD inh 0.0%, ALDH1A1 block 0.0%, NPSR antag -12.4%[46.1 µM] and 12-hLO inh -0.2%.
For Cc1cc(Nc2ccccc2F)n2ncnc2n1 the results were IMPase Li inh 4.4%[38.3 µM], IMPase cell inh 4.2, HPGD inh -2.6%, ALDH1A1 block 8.2%, NPSR antag 6.4%[46.1 µM] and 12-hLO inh -0.8%.
Cc1c(C(=O)NCC2CCCO2)oc2ccc(S(=O)(=O)N3CCCCC3)cc12 (centres undefined) was read as IMPase Li inh -9.8%, HPGD inh -17.2%, ALDH1A1 block inconclusive, NPSR antag 5.6% and 12-hLO inh -1.3%.
N#Cc1cc(-c2ccccc2)cnc1Sc1ccc(Cl)cc1 was read as IMPase Li inh 0.7%[38.3 µM], IMPase cell inh 2.5, HPGD inh inconclusive, ALDH1A1 block inconclusive, NPSR antag -21.0%[46.1 µM] and 12-hLO inh 1.2%.
`C=CCOC(=O)C1=C(C)Nc2nnnn2C1c1cc(OC)ccc1OC` (centres undefined) gave IMPase Li inh 25.6%[38.3 µM], IMPase cell inh 5.1, HPGD inh 1.8%, ALDH1A1 block 4.47µM*, NPSR antag -13.9%[46.1 µM] and 12-hLO inh -7.5%.
For CC1=C(C(=O)Nc2ccccc2F)C(c2cccs2)NC(=S)N1 (centres undefined) the results were IMPase Li inh 0.7%, ALDH1A1 block 12.6µM* and NPSR antag 9.7%.
For CC(C)(C)c1ccc(C2(C)NC(=O)N(CC(=O)c3ccc[nH]3)C2=O)cc1 (centres undefined) the results were IMPase Li inh -9.2%[38.3 µM], IMPase cell inh -2.6, HPGD inh -1.0%, ALDH1A1 block -0.7%, NPSR antag -19.6%[46.1 µM] and 12-hLO inh -3.1%.
For COc1ccc(OC)c(C2CC(=O)N3CN(c4ccccc4F)CSC3=C2C#N)c1 (centres undefined) the results were IMPase Li inh 8.7%[38.3 µM], IMPase cell inh 6.0, HPGD inh 25.1µM*, ALDH1A1 block 3.98µM*, NPSR antag -12.2%[46.1 µM] and 12-hLO inh 31.6µM*.
`O=C(NCC1CCCO1)c1ccc2nc(N3CCCCC3)sc2c1` (centres undefined) gave IMPase Li inh 11.3%, IMPase cell inh 1.2, HPGD inh inconclusive, ALDH1A1 block inconclusive, NPSR antag -7.5% and 12-hLO inh 0.0%.
For CCCCCCC#CC1C=CC(OC(=O)OCC)C(COC(=O)OCC)O1 (centres undefined) the results were ALDH1A1 block 3.98µM*.
CCc1ccc(OCc2nc(-c3ccccn3)no2)c(Br)c1 was read as IMPase Li inh 57.2%[38.3 µM], IMPase cell inh -3.5[1.84 µM], HPGD inh 28.2µM*, ALDH1A1 block -0.1%, NPSR antag -0.9%[46.1 µM] and 12-hLO inh -3.2%.
For CCOC(=O)c1c(C)nc2c(c1-c1cc(OC)ccc1OC)C(=O)c1ccccc1-2 the results were IMPase Li inh 16.0%, IMPase cell inh -10.2, HPGD inh -25.1%, ALDH1A1 block -9.9%, NPSR antag -17.1%[46.1 µM] and 12-hLO inh 2.2%.
`CN(C)CCCNCCCN` gave IMPase Li inh -2.7%, HPGD inh -8.7%, ALDH1A1 block -1.0% and 12-hLO inh 2.5%.
Screening O=C(/C=C/c1ccccc1)Oc1ccccc1C(=S)N1CCOCC1 returned IMPase Li inh 8.4%, ALDH1A1 block inconclusive and NPSR antag -25.9%.
CC(C(=O)NC1CCCC1)N(C(=O)c1snc(C(N)=O)c1N)c1ccc2c(c1)OCCO2 (centres undefined) was read as IMPase Li inh 2.0%[38.3 µM], IMPase cell inh -1.4, HPGD inh -19.6%, ALDH1A1 block 12.6µM*, NPSR antag -8.2%[46.1 µM] and 12-hLO inh -8.3%.
For CCOC(=O)OCC1OC(C#Cc2ccc(Br)cc2)C=CC1OC(=O)OCC (centres undefined) the results were ALDH1A1 block -18.6%[13.5 µM].
